# Assay results as given in PubChem BioAssay.
# Assay: NFkB reporter suppression in cystic fibrosis bronchial cells – cell-based, uHTS hits, panel, cytotoxicity readout, dose response (AID 624344)
# Details: CF bronchial epithelial cells, PAF-induced NFkB reporter inhibition, with PAF, run 1; at 79 µM (top of the series) unless noted
row,SMILES,inhibition [%]
1,CC1(Cc2ccc(Cl)cc2)C(=O)Nc2ccc(-c3cccnc3)cc21 (stereo not given),107
2,O=C(NCCc1ccccc1)c1coc(=O)c(Br)c1,84
3,COc1ccc(-n2c(C)c(C(C)=O)c3cc(O)ccc32)cc1,117
4,O=C1NC(c2cccc3ccccc23)Nc2ccc(Cl)cc21 (stereo not given),61.5
5,c1ccc2c(c1)Nc1ccncc1S2,114
6,O=C(Nc1ccccc1N1CCOCC1)c1cc(-c2ccco2)nc2ccccc12,102
7,O=c1c(-c2c(O)cc(O)c3c2O[C@H](c2ccc(O)cc2)CC3)c(-c2ccc(O)cc2)oc2cc(O)cc(O)c12,105
8,O=C1/C(=C/c2cccnc2)CCc2c1[nH]c1ccccc21,103
9,CCc1ccc(Nc2n[n+](-c3ccccc3)c(-c3c(Cl)cccc3Cl)s2)cc1,116
10,CCc1cc(SC#N)cc(C)c1NC(=O)CCl,107
11,Cc1nn(-c2ccccc2)c(N2CCCC2)c1/C=N/NC(=O)c1cc(-c2ccccc2)nc2ccccc12,104
12,O=C(NCCc1ccc(F)cc1)c1coc(=O)c(Br)c1,82
13,COc1ccc(N(CCCN2C(=O)c3cccc4cccc(c34)C2=O)C(=O)c2ccncc2)cc1,5.78
14,Cc1ccc(N=Cc2cc3c(cc2O)OC(N)=C(C#N)C3c2ccccc2)cc1 (stereo not given),79.8
15,C=C1C(=O)C2=CC1CCC(=O)C1(C)CCC(OC(C)=O)C(C)(C)C1CC2O (stereo not given),94.6
16,COc1ccc(C2=Nn3c(nnc3-c3ccccc3OC)SC2)cc1OC1CCOC1 (stereo not given),92.2
17,COc1ccc(-n2ncc3c(N4CCN(Cc5ccccc5)CC4)ncnc32)cc1,113
18,c1cncc(-c2ccc3ncnc(NCc4ccc5c(c4)OCO5)c3c2)c1,112
19,NC(=O)c1sc2nccc(Nc3ccccc3)c2c1N,117
20,CCC(CO)Oc1cc(NCc2ccc(Cl)cc2Cl)c2ncn(C(C)C)c2c1 (stereo not given),105

row,SMILES,inhibition [%]
1,CC(C)[C@H](CO)Nc1nc(NCc2ccc(S(N)(=O)=O)cc2)c2ncn(C(C)C)c2n1,107
2,C=CCn1cnc2c(c1=O)c1nc3ccccc3nc1n2/N=C/c1cc(OC)c(OC)c(OC)c1,109
3,O=C1NC(=S)N/C1=C/c1cccnc1,97.5
4,c1csc(Cc2nn3c(-c4ccncc4)nnc3s2)c1,115
5,COc1ccc(-n2c(C)cc3cc(OC(C)=O)ccc32)cc1,86.5
6,COCCN1Cc2cccc(C(=O)Nc3cccc(-c4nc5ccccc5[nH]4)c3)c2C1=O,95.8
7,CN(C)CCCN(C(=O)CCSc1ccccc1)c1nc2cc3c(cc2s1)OCO3,106
8,COc1ccc(-c2cnc3c(NC=O)cc(-c4ccccc4OC)cn23)cc1OC,93.5
9,Cc1csc(CNc2ncnc3ccc(-c4ccoc4)cc23)c1,111
10,C=CCN1c2ccccc2[C@]23C[C@@H](C(=O)OC)N(C(=O)c4ccc(Br)cc4)C2=NC(C(=O)OC)=C(C(=O)OC)[C@H]13,115
11,C=C(C)[C@@H]1CC[C@]2(C(=O)O)CC[C@]3(C)[C@H](CC[C@@H]4[C@@]5(C)CC[C@H](O)C(C)(C)[C@@H]5CC[C@]43C)[C@@H]12,47.9
12,CCN1CCN(Cc2ccc(NC(=O)c3ccc(C)c(NC(=O)c4ccno4)c3)cc2C(F)(F)F)CC1,105
13,C[C@H](O)[C@@H]1CN2CCc3c([nH]c4ccc(-c5ccc6c(c5)OCO6)cc34)[C@@H]2C[C@@H]1N(C)C(=O)Nc1ccc(F)cc1,99.8
14,CC(C)C[C@@H](CN1CCC[C@@H]1CN1C(=S)NC[C@@H]1Cc1ccc(O)cc1)N1C[C@H](Cc2ccc(O)cc2)N(CC2CCCCC2)C1=S,105
15,Cc1nn(-c2cccc(Cl)c2)c2nc(C(F)(F)F)[nH]c(=O)c12,96
16,CCC(=O)c1ccc(O)c(CC=C(C)C)c1,114
17,Nc1nccc(SCc2ccc(Cl)cc2Cl)n1,72.7
18,CC(C)=CCc1c(O)cc(O)c2c1OC(c1ccc(O)cc1)CC2=O (stereo not given),93.2
19,CCOc1ccc(C(C(=O)NC2CCCC2)N(C(=O)c2snc(C(N)=O)c2N)c2cccc(O)c2)cc1 (stereo not given),105
20,Cc1ccc(S(=O)(=O)n2cc(-c3ccccc3)c3ccccc32)cc1,114
